This note sets out measurements from PubChem BioAssay AID1259422 (The Scripps Research Institute Molecular Screening Center, 2018).

One may read the inhibition as the relative decrease from the control value, in per cent.

Where “and” joins values, the source holds several entries; their conditions need not be identical. Equal values may be shown once. In all, about 640,000 compounds went through this assay and about 9,300 (1.5%) were called active. The sample as a whole holds a higher share of actives than the screen did. A number with no mark means an inactive call. Cut-off read from the data, not from the text of the source: active = inhibition above about 32%; inactive = the rest.

The nature of this assay: TEAD-YAP interaction inhibition, primary screen, TEAD-YAP interaction inhibitor project, luminescence, HEK-TIYL cells (AID 1259422).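 Note: 0% = median of test compound wells and 100% = reference inhibitor wells.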 The settings on record: TEAD-Gal4/YAP UAS-luciferase luminescence, at 9.12 µM, stronger effect = higher value.
Regarding `O=C(c1ccc2nc(N3CCCCC3)sc2c1)N1CCN(c2ccccc2)CC1`, the inhibition is -69.3%.

Regarding `O=c1cc(-c2ccccc2)[nH]c2nc(Cl)ccc12`, the inhibition was 50.5% (active).

As for `[O-][n+]1onc2c1CCc1[nH]c(-c3ccccc3)nc1-2`, the inhibition was 41.9% (active).

As for `O=[N+]([O-])C1CS(=O)(=O)C=C1N(Cc1ccccc1)c1ccccc1` (centres undefined), the inhibition was 39.5% (active).

In the case of `Cc1cnc(Nc2ccncc2)nc1Nc1ccc(Oc2ccccc2)cc1`, the inhibition was 45.7% (active).

`Cc1ccc(C2=CC(c3ccccc3F)n3nnnc3N2)cc1` (centres undefined): the inhibition was -31.7%.

Turning to `COc1ccc(Cl)cc1NC(=O)C(=O)Nc1ccc2nc3n(c(=O)c2c1)CCCCC3`, the inhibition is 0.92%.

On to `CC(C)C(=O)NCC1CCC2(CCN(Cc3ccc4ccccc4c3)CC2)O1` (centres undefined), for which the inhibition was 9.09%.

Turning to `CCOc1ccc(/C=C(\C#N)c2nc3ccccc3c(=O)[nH]2)cc1OC`, the inhibition was -0.7%.

Regarding `O=C(NNS(=O)(=O)c1cccc([N+](=O)[O-])c1)C1CCCCC1`, the inhibition is -1.44%.

Consider `O=C(Nc1c(C(=O)N2CCC(Cc3ccccc3)CC2)cnn1-c1ccccc1)c1ccco1`, for which the inhibition was -7.49%.

For `COc1cc(NS(=O)(=O)c2c(C)ccc3nsnc23)c2ncccc2c1`, the inhibition was -0.3%.

Turning to `CCOC1=C/C(=C/c2c(N)n3nc(C(C)C)sc3nc2=O)C=CC1=O`, the inhibition is 9.9%.

In the case of `Cc1ccc(S(=O)(=O)Nc2ccccc2C(=O)NN)cc1`, the inhibition is 12.8%.

As for `CCCOc1ccc(/C=N/NC(=O)OC)c(O)c1`, the inhibition is -15.8%.

As to `Cc1cc(C)nc(N2CCN(S(=O)(=O)c3ccc(C)c(Cl)c3)CC2)n1`, the inhibition is 1.94%.

In the case of `CC(=O)N1CCc2cc(S(=O)(=O)NCCC(=O)O)ccc21`, the inhibition was 0.75%.

Consider `CCN(CC)C(=O)C1CCCN(c2ncnc3c2cnn3-c2ccccc2)C1` (centres undefined), for which the inhibition was 34.1% (active).

With `Cc1cc(C)nc(/N=C(\N)Nc2ccc(Br)cc2)n1`, the inhibition was 1.37% and -0.43%.

Take `O=C1N=c2ccccc2=C1c1[nH]c(=S)n(-c2ccccc2)c1O`: the inhibition is -4.63%.

Turning to `Cc1cc(Nc2ccccc2Cl)n2nc(C)nc2n1`, the inhibition was -1.89%.

On to `Cc1ccc(Nc2ncccc2C(=O)N2CCCC2)c(C)c1`, for which the inhibition was -3.43%.

For `CCOc1cc(C(=O)OCc2cc(C(C)=O)ccc2OC)cc(OCC)c1OCC`, the inhibition was -5.65%.

For the compound `COc1ccc(-c2nnc(SCC(=O)N(C)C)n2C)cc1`, the inhibition is 2.69%.

On to `O=C(Cc1cc(=O)[nH]c(=O)[nH]1)NCCCc1ccccc1`, for which the inhibition is -5.86%.

Turning to `Cc1ncn(-c2ccc(Nc3ncc(-c4cnn(C)c4)c(-c4cnn(C)c4)n3)cc2)n1`, the inhibition is -5.05%.

Regarding `CC(C)(C)c1ccc(C(=O)NNC(=O)C(=O)NCc2ccccc2)cc1`, the inhibition is -5.07%.

For the compound `Cc1cccc(N2C(=O)NC(=O)/C(=C\c3ccc(I)o3)C2=O)c1C`, the inhibition is -0.13%.

As for `CCN1C(=O)S/C(=C/c2cc(C)n(-c3cccnc3)c2C)C1=O`, the inhibition was 50.4% (active).

As for `Cn1c(SCC(=O)c2ccc3c(c2)OCO3)nnc1-c1cccs1`, the inhibition was -1.64%.

For the compound `COC(=O)C1=C(C)OC(N)=C(C#N)C1c1ccc(OCc2ccccc2)cc1` (centres undefined), the inhibition was -17.6%.

For the compound `COc1ccc(C(=O)N/N=C/c2c(O)ccc3ccccc23)cc1`, the inhibition was 58.3% (active).

In the case of `O=C(CN1C(=O)c2ccccc2S1(=O)=O)N1CCc2ccccc21`, the inhibition was 73.9% (active).

With `COc1ccc(S(=O)(=O)NCCCNS(=O)(=O)c2ccc(OC)cc2)cc1`, the inhibition was 5.92%.

In the case of `COc1cccc(CCC(=O)N2CCC(CCC(=O)N(C)Cc3ccccc3)CC2)c1`, the inhibition was 4.53%.

Consider `CCC(OC(=O)C(CCSC)NC(=O)c1ccccc1)C(=O)Nc1ccc(S(N)(=O)=O)cc1` (centres undefined), for which the inhibition is -0.22%.

As to `CC(=O)c1cccc(NC(=O)c2nn3c(C(F)(F)F)cc(-c4ccc(Br)cc4)nc3c2Cl)c1`, the inhibition was 2.9%.

In the case of `COc1ccc(C(=O)Nc2c3c(nn2-c2ccc(F)cc2)CS(=O)C3)c(OC)c1` (centres undefined), the inhibition was 0.99%.

`COc1ccc(CCNc2nc(SCC#N)nc3ccccc23)cc1OC`: the inhibition was -11.4%.

For the compound `O=C(COc1ccc([N+](=O)[O-])cc1)Nc1ccc2oc(-c3cccc(F)c3)nc2c1`, the inhibition is -7.11%.

Turning to `O=C(CC1C(=O)N(c2ccc(F)cc2)C(=O)N1Cc1cccs1)Nc1ccc(F)cc1` (centres undefined), the inhibition was 5.51%.

Regarding `CCN(CC)C(=O)CSc1nc2c(C)c(C)ccc2cc1C#N`, the inhibition is 8.08%.

Regarding `CCCC(=O)Nc1ccccc1C(=O)O`, the inhibition is -0.09%.

In the case of `CCN1CCN(S(=O)(=O)c2ccc(F)c(C(=O)Nc3cccc(C)c3C)c2)CC1`, the inhibition was 3.75%.

On to `O=C1CCCN1CCCNc1nc(Nc2ccccc2)c2ncn(-c3ccsc3)c2n1`, for which the inhibition was 8.67%.

Turning to `COc1cc2nc(CN3CCN(c4ccccc4OC)CC3)[nH]c(=O)c2cc1OC`, the inhibition is 63.6% (active).

On to `CCN(CC)CCn1c(=S)sc2c(=O)n(-c3ccccc3OC)c(SCc3ccccc3Cl)nc21`, for which the inhibition was -5.55%.

As to `CC(=O)Nc1nc(-c2ccc(C)c(C)c2)cs1`, the inhibition is -61.1%.

On to `COc1ccc(C2=NOC(C(=O)NCCc3ccccc3)C2)cc1OC` (centres undefined), for which the inhibition is -5.18%.

Turning to `CC(=O)Nc1nc(C)c(-c2csc(Nc3ccc(C)cc3)n2)s1`, the inhibition is 1.48%.

In the case of `C#Cc1cccc(NC(=O)c2ccc(-c3ccccc3)cc2)c1`, the inhibition was -53.1%.

`Cc1cc(/C=C2/NC(=O)NC2=O)c(C)n1-c1ccc2ccccc2c1`: the inhibition is 7.98%.

With `Oc1c(C(Nc2ccccn2)c2ccc(OC(F)F)cc2)ccc2cccnc12` (centres undefined), the inhibition was 70.2% (active).

Consider `COc1ccc(Cn2nnc(C(=O)Nc3cccc(Cl)c3)c2N)cc1`, for which the inhibition is -9.56%.

Consider `O=C(c1cc(COc2ccc(F)cc2Cl)on1)N1C[C@@H]2CCC[C@H]1C2`, for which the inhibition is -37.5%.

Regarding `Nc1nonc1-c1nc2ccccc2n1CC(=O)N/N=C\c1cccc(F)c1`, the inhibition is 10.8%.

Consider `CCc1ccc(N/C(SCc2cccc([N+](=O)[O-])c2)=C(/C#N)C(=O)NCc2ccco2)cc1`, for which the inhibition is -0.35%.

With `O=C(Nc1ccccc1Br)c1ccc(Cl)c([N+](=O)[O-])c1`, the inhibition is -1.84%.

`COc1cccc(NC(=O)CSc2nc(O)c(C)c(=O)n2-c2ccc(F)cc2)c1`: the inhibition is -6.67%.

Turning to `CCc1nc(SCC(=O)Nc2nc(C)c(C)s2)c2ccccc2n1`, the inhibition is 5.48%.

On to `COc1ccc(CCNc2nc(C)nc3sc(C)cc23)cc1OC`, for which the inhibition was 41.7% (active).

`c1cncc(Nc2nc(NCc3nc4ccccc4[nH]3)c3ncn(-c4ccsc4)c3n2)c1`: the inhibition is 84.1% (active).

Take `COc1ccc(NC(=O)c2sc3nc(-c4cccc([N+](=O)[O-])c4)cn3c2C)cc1`: the inhibition is 4.9%.

Consider `CCOc1ccc(NC(=O)/C(C#N)=C\c2ccc(O)cc2)cc1`, for which the inhibition was -6.14%.

Regarding `N/C(=N/OC(=O)c1ccccc1I)c1nonc1N`, the inhibition was -2.53%.

Regarding `O=c1oc2ccccc2cc1-c1ccc(Cl)cc1`, the inhibition is -27%.

On to `COc1cccc2c1OC1(CCN(C(=O)Cc3ccc(F)cc3F)CC1)OC2`, for which the inhibition is -1.73%.

Regarding `Cc1ccc(-c2nc3cc(C(C)C)ccc3o2)cc1N`, the inhibition is 80.7% (active).

For `O=C(Nc1ccccc1)c1ccc(CSc2ccc(Cl)cc2)cc1`, the inhibition is 1.08%.

In the case of `Cc1cccc(C)c1-n1c(N)c(C(=O)Nc2cccc(Cl)c2)sc1=S`, the inhibition is -13.7%.

For the compound `CCN1CCN(CC(=O)NCc2ccccc2Cl)C(=O)C1=O`, the inhibition was 2.39%.

For `Cn1cc(-c2cc(Nc3ccc(N4CCOCC4)cn3)ncc2Cl)cn1`, the inhibition was 38.9% (active).

Regarding `CCCCNc1cc(-c2cccc(OC)c2)ncn1`, the inhibition is 64.6% (active).

As for `Cc1ccc(-c2nc(CSCC(=O)NC3CCN(Cc4ccccc4)CC3)c(C)o2)cc1`, the inhibition was 33.9% (active).

`COc1ccc(C(c2sc3ncnn3c2O)N2CC(C)OC(C)C2)cc1` (centres undefined): the inhibition was 10.7%.

With `CC(C)n1cnc2c(NCCOc3ccccc3)nc(-c3ccc(C(=O)NC4CC4)cc3)nc21`, the inhibition was 13.6%.

Regarding `O=C1C(=O)N(CCCn2ccnc2)C(c2ccc(Cl)cc2)/C1=C(/O)c1ccccc1` (centres undefined), the inhibition was 7.39%.

For the compound `COc1ccccc1N1CCN(C(=O)c2n[nH]c(=O)c3ccccc23)CC1`, the inhibition is 59% (active).

Take `Cc1cc(C)c2c(NCc3ccccc3F)n[nH]c2n1`: the inhibition is -16.5%.

For the compound `Cc1nc(N2CCN(c3ccccn3)CC2)c2c(C)c(C(=O)NCCN3CCOCC3)sc2n1`, the inhibition was 14.5%.

On to `O=C(O)CCCCCN1C(=O)/C(=C\c2cccs2)SC1=S`, for which the inhibition was 28.4%.

Take `COc1ccc(NC(=O)C2Cc3ccccc3CN2S(=O)(=O)c2ccc(C)cc2)cc1` (centres undefined): the inhibition is 12.4%.

On to `O=C(Nc1ccc(N2CCOCC2)c(Cl)c1)c1ccc(-c2ccccc2[N+](=O)[O-])o1`, for which the inhibition was 11.7%.

Turning to `CCC/C=N/NC(=O)c1cc(OC)c(OC)c(OC)c1`, the inhibition was 59.2% (active).

As to `COc1cccc(/C=N/N2CCN(Cc3ccc(C)cc3)CC2)c1`, the inhibition is -0.53%.

As to `CCc1ccc(N/C(N)=N/c2nc(C)cc(C)n2)cc1`, the inhibition is 23.8%.

With `CCOC(=O)C1=C(C)N=c2s/c(=C/c3cc(Br)c(N4CCOCC4)o3)c(=O)n2C1c1ccc(OC)cc1` (centres undefined), the inhibition is 4.11%.

With `COC(=O)c1cnn2c(C(F)(F)F)cc(-c3ccc(Br)cc3)nc12`, the inhibition is 13.7%.

Consider `Cc1cc(C)n2cc(CN3CCc4ccccc4C3)nc2n1`, for which the inhibition is -0.09%.

In the case of `Cc1nc(C)n(-c2ccc(Nc3ncc4ccc(-c5cnn(C)c5)cc4n3)cc2)n1`, the inhibition was 84.9% (active).

Turning to `O=C(NCCOc1ccccc1)c1cnc(N2CCCC2CO)s1` (centres undefined), the inhibition was 81.8% (active).

`CCOc1ccc(-c2cc(C(=O)N/N=C\c3ccccc3O)[nH]n2)cc1OC`: the inhibition is 1.39%.

Consider `Fc1ccccc1CSc1nc(NCC2CCCO2)c2ccccc2n1` (centres undefined), for which the inhibition is 0%.

As to `c1cc(-c2ocnc2-c2ncco2)cc(Nc2ccc(N3CCOCC3)cc2)n1`, the inhibition was 38.6% (active).
